This is a sample that favours compounds with a hit; in the whole collection about 14% have one here.
Giardia FBPA inh-1 = Giardia lamblia aldolase inhibition; A8B2U2; purified Giardia FBPA; Potency, µM (doses to about 59.6 µM), hits mostly inhibitors; 290,000 tested, 0.71% active; AID 2451; further: nearly all actives have a fitted effect of over 55% in size
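Giardia FBPA (40 nM reagent) was preincubated 10 min at RT with compound (up to 57.5 uM final), then substrate plus GAPDH/TPI/NAD/arsenate coupling system with diaphorase/resazurin was added; resorufin fluorescence (525/598 nm) was read after 20 min.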
Shiga toxin inh = blocks Shiga toxin action in Vero cells; 290,000 tested, 9.2% active; inhibition, % at 38.7 µM; AID 2315; Vero cells, Shiga toxin protein synthesis inhibition reporter; in the data active means inhibition mostly above about 28%, no sharp cut-off; inactive means mostly below about 43%
CHX counter = counter-screen for Shiga toxin inhibitors: cycloheximide protein synthesis inhibition. cell reporter, cycloheximide protein synthesis inhibition counterscreen. max response, %. 300,000 tested, 12% active. AID 2314; in the data active means max response mostly above about 13%, no sharp cut-off; inactive means mostly below about 14%; further: read at 38.3 µM for the half of the compounds with a filed dose
LmPK inhibitor = LmPK (Leishmania mexicana) enzyme inhibition | purified LmPK, Kinase-Glo ATP luminescence, 1 h | Potency, µM (doses to about 57.5 µM), usual class: inhibitors | 290,000 tested, 0.37% active | AID 1721
Target sequence (Q27686 whole entry, looked up): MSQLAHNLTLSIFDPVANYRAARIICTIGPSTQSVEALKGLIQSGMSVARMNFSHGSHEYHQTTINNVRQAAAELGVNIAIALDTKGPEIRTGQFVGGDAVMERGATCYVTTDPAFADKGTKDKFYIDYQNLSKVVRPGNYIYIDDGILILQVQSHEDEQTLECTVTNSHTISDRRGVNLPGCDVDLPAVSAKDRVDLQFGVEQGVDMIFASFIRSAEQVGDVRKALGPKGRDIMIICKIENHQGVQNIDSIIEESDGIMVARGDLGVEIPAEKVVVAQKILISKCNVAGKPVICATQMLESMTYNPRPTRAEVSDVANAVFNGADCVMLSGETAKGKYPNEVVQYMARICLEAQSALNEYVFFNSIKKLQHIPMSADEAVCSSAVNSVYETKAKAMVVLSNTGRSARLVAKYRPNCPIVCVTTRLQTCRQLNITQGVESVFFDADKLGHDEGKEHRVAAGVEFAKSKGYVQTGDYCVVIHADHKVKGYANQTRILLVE
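qHTS format; LmPK 0.1 nM; substrates PEP 0.5 mM and ADP 0.1 mM. One-hour room-temperature incubation, then coupled luciferase luminescence; 0.5 nM enzyme wells mark activation.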
NS1 inh = influenza NS1 inhibition | 270,000 tested, 0.4% active | Potency, µM (titrated, usually from 46.1 µM); calls by dose curve; further: actives are rising curves; nearly all actives have a fitted effect of over 50% in size
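In this qHTS, NS1 from influenza A is expressed in budding yeast, where it slows growth. Cells are switched from glucose to 2% galactose medium (pH 6.0, -URA), treated with compound, and growth recovery is read at OD600.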
Giardia growth = blocks growth of Giardia lamblia trophozoites; 1,500 tested, 5% active; Giardia lamblia trophozoite growth inhibition; shares compounds with Giardia FBPA inh-1; Potency, µM (highest dose often 57.5 µM), hits mostly inhibitors;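 further: trophozoites exposed to compound for 48 h at 37 °C; nearly all actives have a fitted effect of over 70% in size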
Mammal cell tox = counter-screen for Giardia aldolase inhibitors: mammalian cell toxicity; Potency, µM (top dose mostly 57.5 µM), usual class: inhibitors; 1,500 tested, 4% active; mammalian cell viability counter-screen, qHTS; shares compounds with Giardia FBPA inh-1;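 further: Chinese hamster ovary cells used as mammalian cytotoxicity surrogate; viability measured as cellular ATP by luminescence; compound exposure lasted 48 h before reading; nearly all actives have a fitted effect of over 60% in size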
Giardia FBPA inh-2 = confirmation of Giardia fructose-bisphosphate aldolase inhibitors; 1,500 tested, 5% active; shares compounds with Giardia FBPA inh-1; Potency, µM (series often up to 57.5 µM), hits mostly inhibitors; purified Giardia aldolase enzyme activity, qHTS; further: nearly all actives have a fitted effect of over 45% in size
Rabbit aldolase = blocks rabbit muscle aldolase in Giardia aldolase selectivity test; 1,500 tested, 4% active; AID 2794; Potency, µM (doses to about 57.5 µM), actives largely listed as inhibitors; shares compounds with Giardia FBPA inh-1; Rabbit muscle FBPA enzyme inhibition, selectivity counter-screen; further: nearly all actives have a fitted effect of over 60% in size
GAPDH counter = GAPDH inhibition flagged for Giardia aldolase hits; 1,500 tested, 6% active; Potency, µM (highest dose often 57.5 µM), hits mostly inhibitors; GAPDH coupling enzyme counterscreen, biochemical, qHTS; shares compounds with Giardia FBPA inh-1; further: nearly all actives have a fitted effect of over 55% in size
Each line names hits and unclear results; the compound was inactive in the other large screens (follow-up assays come after a bar, where shown); ! = not confirmed by another sample; [ ] = another dose, or the depositor's remark. Unless noted, the call rests on the fitted dose curve; in most records, active means well fitted curve in the direction sought with a large enough effect; inconclusive means small, poorly fitted or top-dose-only effect, or another doubt; inactive means no such curve, though single readings can be large; an effect the other way counts as inactive or inconclusive.

Cc1cc(Br)ccc1OCCOCCN1CCCC1	Giardia FBPA inh-1 16µM | Giardia growth inactive[10.4 µM] | Mammal cell tox inactive | Giardia FBPA inh-2 inactive | Rabbit aldolase inactive | GAPDH counter inactive
COc1ccc2nc(S(=O)Cc3ncc(C)c(OC)c3C)[nH]c2c1 (centres undefined)	Giardia FBPA inh-1 16µM! | Giardia growth inconclusive | Mammal cell tox inactive | Giardia FBPA inh-2 inactive | Rabbit aldolase inactive | GAPDH counter inactive
Cc1ccccc1C(=O)N1CCCC(N2CCN(Cc3ccc4c(c3)OCO4)CC2)C1 (centres undefined)	none (no result: Giardia FBPA inh-1)
O=C(CN(C(=O)CNC(=O)c1cccs1)c1ccccc1F)NC1CCCC1	none
S=C1NCCOCCNC(=S)NCCOCCOCCOCCN1	Giardia FBPA inh-1 4.5µM | Giardia growth inactive | Mammal cell tox inactive | Giardia FBPA inh-2 inactive | Rabbit aldolase inactive | GAPDH counter inactive
C=CCn1c(O)c(/C=N/NC(=O)CCCC)c(=O)[nH]c1=S	Giardia FBPA inh-1 7.06µM (no result: NS1 inh) | Giardia growth inactive[10.4 µM] | Mammal cell tox inactive | Giardia FBPA inh-2 inactive | Rabbit aldolase inactive | GAPDH counter inactive
COc1ccc(C2C(C#N)=C(N)N(c3cccnc3)C3=C2C(=O)CC(C)(C)C3)cc1OC (centres undefined)	Giardia FBPA inh-1 14µM (no result: NS1 inh) | Giardia growth inactive | Mammal cell tox inactive | Giardia FBPA inh-2 inactive | Rabbit aldolase inactive | GAPDH counter inactive
COc1ccc(C(=O)Nc2cc(OC)ccc2OC)cc1	none
CN(Cc1ccco1)S(=O)(=O)c1nnc(NC(=O)c2ccc(F)cc2)s1	Giardia FBPA inh-1 20µM | Giardia growth inactive[10.4 µM] | Mammal cell tox inactive | Giardia FBPA inh-2 inconclusive | Rabbit aldolase 32µM | GAPDH counter 20µM
NC(=S)c1cn(C2OC(CO)C(O)C2O)c2ncnc(N)c12 (centres undefined)	Giardia FBPA inh-1 14µM | Giardia growth inactive | Mammal cell tox inconclusive | Giardia FBPA inh-2 inactive | Rabbit aldolase inactive | GAPDH counter inactive
Oc1ccc(C=NCCc2ccccc2)cc1	none
S=c1nc[nH]c2nc[nH]c12	Giardia FBPA inh-1 7.9µM | Giardia growth inactive | Mammal cell tox 7.9µM | Giardia FBPA inh-2 inconclusive | Rabbit aldolase inactive | GAPDH counter inactive
Cc1cc(C)c(S(=O)(=O)c2ccccc2C(C)C)c(=O)[nH]1	none
COc1ccc(-c2ccnc3cc(C(=O)O)nn23)cc1	Giardia FBPA inh-1 18µM | Giardia growth inactive | Mammal cell tox inactive | Giardia FBPA inh-2 inactive | Rabbit aldolase inactive | GAPDH counter inactive
COc1cc(Cl)c(C)cc1NC(=S)NN	Giardia FBPA inh-1 20µM | Giardia growth inconclusive | Mammal cell tox inactive | Giardia FBPA inh-2 inactive | Rabbit aldolase inactive | GAPDH counter inactive
O=[N+]([O-])c1cc(C(F)(F)F)cc([N+](=O)[O-])c1Sc1n[nH]c(C(F)(F)F)n1	Giardia FBPA inh-1 17.7µM | Giardia growth inconclusive | Mammal cell tox inactive | Giardia FBPA inh-2 inactive | Rabbit aldolase inactive | GAPDH counter inactive
CCCCNC(=O)O[C@H]1C[C@@H]2CCN3C(=O)CCC[C@H]([C@H]1Cc1ccccc1)[C@H]23	none
CC(=O)Nc1ccc2nc3c(=O)n(C)c(=O)n(C)c3nc2c1	Giardia FBPA inh-1 18µM | Giardia growth inactive | Mammal cell tox inactive | Giardia FBPA inh-2 inconclusive | Rabbit aldolase inconclusive | GAPDH counter 40µM
CC(C)N(CC#CCC(O)(c1ccccc1)c1ccccc1)CCO	Giardia FBPA inh-1 15.8µM | Giardia growth inactive | Mammal cell tox inactive | Giardia FBPA inh-2 inactive | Rabbit aldolase inactive | GAPDH counter inactive
C=C1C=C(Br)C2(OCCCO2)[C@H]2OC12 (some centres undefined)	none (no result: Shiga toxin inh, CHX counter, LmPK inhibitor, NS1 inh)
CC(C)C[C@H](NC(=O)[C@@H]1Cc2c([nH]c3ccccc23)C2c3ccccc3C(=O)N21)C(=O)N1CCC[C@@H]1C(=O)O (some centres undefined)	none
Cc1ccc(NC(=O)CSc2n[nH]c(-c3cccnc3)n2)cc1Cl	none
Cc1ccc(C(=S)N2CCN(Cc3ccccc3)CC2)s1	Giardia FBPA inh-1 17.7µM (no result: NS1 inh) | Giardia growth inactive | Mammal cell tox inactive | Giardia FBPA inh-2 inconclusive | Rabbit aldolase inconclusive | GAPDH counter inconclusive
Cc1cccc(OCCn2ccnc2)c1C	Giardia FBPA inh-1 22.4µM | Giardia growth inactive | Mammal cell tox inactive | Giardia FBPA inh-2 inactive | Rabbit aldolase inactive | GAPDH counter inactive
O=C(Cn1cnc2ccccc2c1=O)NCc1ccc2c(c1)OCO2	none
Cc1ccc(-c2nc(CS(=O)CC(=O)NCCN3CCCCCC3)c(C)o2)cc1 (centres undefined)	none (no result: Giardia FBPA inh-1)
COc1ccccc1CCn1c(=O)c(-c2cc(F)cc(F)c2)nc2cncnc21	none (no result: Shiga toxin inh, CHX counter, LmPK inhibitor, NS1 inh)
CC(C)C[C@@H](CC(=O)N[C@@H](CCC(=O)O)CC(=O)O)NC(=O)[C@@H]1CCCC[C@H]1NC(=O)C[C@H](CCCN)NC(=O)C[C@H](Cc1ccccc1)NC(=O)[C@@H]1CCCC[C@H]1N	none (no result: Shiga toxin inh, CHX counter, LmPK inhibitor, NS1 inh)
Cc1ccccc1-c1nn(-c2ccc(F)cc2F)cc1CNCC(C)O (centres undefined)	none
CCOC(=O)Cc1nc2ccccc2[nH]1	none
COc1ccc(C(=O)Nc2ccc3ccccc3c2)cc1	none
O=C(O)c1cccc(-c2ccc(/C=N/Nc3nn[nH]n3)o2)c1	Giardia FBPA inh-1 16µM (no result: NS1 inh) | Giardia growth inactive | Mammal cell tox inactive | Giardia FBPA inh-2 inactive | Rabbit aldolase inactive | GAPDH counter inactive

High-throughput results as filed in PubChem BioAssay.
